Screens: PubChem, National Center for Advancing Translational Sciences (NCATS)
Tau fibril FP – qHTS for Inhibitors of Tau Fibril Formation, Fluorescence Polarization; Microtubule-associated protein tau (Homo sapiens), P10636; K18 P301L tau heparin fibrillization, Alexa594 FP, 6 h; Potency, µM (top dose mostly 57.7 µM), for the others: at the top dose activity, negative = inhibition, actives largely listed as inhibitors; 0.39% of 280,000 active; AID 1468, 2008; note: nearly all actives have a fitted effect of over 55% in size
Target sequence (P10636 561-689 P618L limits assumed): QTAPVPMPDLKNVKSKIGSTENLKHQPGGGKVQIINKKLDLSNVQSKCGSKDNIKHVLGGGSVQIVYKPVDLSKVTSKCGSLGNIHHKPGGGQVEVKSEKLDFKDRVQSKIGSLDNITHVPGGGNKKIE
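Human K18 P301L fragment (15 uM unlabeled plus 0.24 uM Alexa 594-labeled) in 100 mM sodium acetate pH 7 with compound, aggregation induced by 20 uM heparin for 6 hr at 37 C. ThT (30 uM) added for 1 hr, then Alexa 594 FP read.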
RGS12 GoLoco inh – qHTS Assay for Inhibitors of RGS12 GoLoco Motif Activity (Red Fluorophore); Gai1:RGS12 GoLoco peptide FP, rhodamine, 10 min; Potency, µM (series often up to 61.6 µM), without a hit: top-dose activity, negative = inhibition, most hits filed as inhibitors; 0.44% of 230,000 active; AID 880, 2007; active = well fitted inhibition curve with a large enough effect, not every such curve was filed as active; inactive = no such curve, though single readings can be large or run the other way; note: nearly all actives have a fitted effect of over 30% in size
Target sequence (P63096 whole entry, looked up): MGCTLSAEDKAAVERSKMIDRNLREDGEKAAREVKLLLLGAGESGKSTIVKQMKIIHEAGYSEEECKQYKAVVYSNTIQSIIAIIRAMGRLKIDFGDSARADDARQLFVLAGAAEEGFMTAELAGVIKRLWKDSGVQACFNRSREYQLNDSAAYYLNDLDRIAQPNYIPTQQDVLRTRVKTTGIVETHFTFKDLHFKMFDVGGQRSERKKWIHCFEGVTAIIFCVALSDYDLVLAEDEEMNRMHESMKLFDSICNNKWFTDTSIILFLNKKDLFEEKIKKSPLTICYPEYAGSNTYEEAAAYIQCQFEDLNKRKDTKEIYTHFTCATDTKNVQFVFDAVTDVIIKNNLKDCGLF
Tau fibril ThT – qHTS for Inhibitors of Tau Fibril Formation, Thioflavin T Binding. recombinant tau K18 P301L, heparin-induced fibrillization, ThT fluorescence. 2.1% of 270,000 active. Potency, µM (highest dose often 57.4 µM), inactives show at the highest dose activity, negative = inhibition, hits mostly inhibitors. Microtubule-associated protein tau (Homo sapiens), P10636; note: nearly all actives have a fitted effect of over 55% in size
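Using a mix of unlabeled (15 uM) and Alexa 594-labeled (0.24 uM) tau K18 P301L, heparin-triggered fibrillization over 6 hr at 37 C was scored by ThT fluorescence.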
TRb SRC2 PPI – qHTS for Inhibitors of the Interaction of Thyroid Hormone Receptor and Steroid Receptor Coregulator 2. Thyroid hormone receptor beta (Homo sapiens), P10828. TRbeta-SRC2 peptide binding, fluorescence polarization; receptor liganded with 1 µM T3. Potency, µM (series often up to 106 µM), without a hit: top-dose activity change, negative = inhibition, usual class: inhibitors. 0.065% of 280,000 active;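 note: plate controls were bound peptide for no effect and peptide without receptor for full effect; nearly all actives have a fitted effect of over 50% in size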
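Human TRb ligand-binding domain (0.6 uM) is mixed with 20 nM Texas Red SRC2 peptide and 1 uM T3; after compound addition and 5 hr at ambient temperature, polarization is measured and normalized to unbound and bound controls.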
Tau fluor cs – Counterscreen qHTS for Inhibitors of Tau Fibril Formation, Fluorescence Polarization; tau K18 P301L Alexa594 fluorescence, heparin fibrillization; Potency, µM (titrated, usually from 57.7 µM), inactives show at the top dose activity change, negative = decrease; 0.93% of 280,000 active; AID 1463, 2008; note: nearly all actives have a fitted effect of over 55% in size
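Human tau K18 P301L (15 uM unlabeled, 0.24 uM Alexa 594-labeled) in 100 mM sodium acetate pH 7 with 20 uM heparin, 6 hr at 37 C. ThT 30 uM added, 1 hr ambient; Alexa 594 FP and total fluorescence read at 555/632 nm.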
TR SRC2 fluor cs – Total Fluorescence Counterscreen for Inhibitors of the Interaction of Thyroid Hormone Receptor and Steroid Receptor Coregulator 2; TRb/SRC2 Texas Red total fluorescence interference; Potency, µM (doses to about 106 µM), inactives show at the highest dose fluorescence change, negative = quenching; 0.29% of 280,000 active; active = well fitted curve in either direction with a large enough effect; inconclusive = small, poorly fitted or top-dose-only effect
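Human TRb ligand-binding domain at 0.6 uM with 20 nM Texas Red SRC2 peptide in Tris buffer containing 1 uM T3 and 5% DMSO, incubated with compound 5 h at ambient temperature. Total fluorescence (555/632 nm) calculated as parallel + 2 × perpendicular.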
Starred values were filed as active, the others as inactive; u = inconclusive; x = no result shown; [ ] = another dose, or the depositor's remark. Sampled rows, rich in hits. Any-hit rate of the full collection: about 3.2%. Unless noted, calls come from the whole dose curve; as a rule, active = well fitted curve in the direction sought with a large enough effect; inconclusive = small, poorly fitted or top-dose-only effect, or another doubt; inactive = no such curve, though single readings can be large; an effect the other way counts as inactive or inconclusive. Unless noted, % is set by controls: 0 for no effect and ±100 for the full control effect; potency is the fitted concentration of half-maximal effect.

SMILES | Tau fibril FP | RGS12 GoLoco inh | Tau fibril ThT | TRb SRC2 PPI | Tau fluor cs | TR SRC2 fluor cs
COC(=O)C1=C(C)[C@@H](O)[C@@H](C)[C@H](c2c(OC)c(OC)c(C)c(OC)c2OC)O1 | -10%[11.6 µM] | x | -10%[11.5 µM] | 0%[11.2 µM] | -9%[11.6 µM] | -6%[11.2 µM]
COc1ccc(-c2ccc3c(n2)CCCN3C[C@H](O)CN2CCCc3nc(-c4ccc(Br)cc4)ccc32)cc1 | 6%[11.6 µM] | x | u | -10%[11.2 µM] | -18%[11.6 µM] | u
CCn1c(O)c(/C=C/C=C/C=Nc2ccccc2)sc1=S | -3% | 185% | u | 11% | 0% | 3%
COc1ccc(-n2nc([N+](=O)[O-])c(=NCc3ccco3)n2O)cc1 | 1% | 0% | 10µM* | -7% | -29% | 2%
CCc1cccc2c(/C=N/NC(=O)c3cccc(S(=O)(=O)Nc4ccccc4Cl)c3)c[nH]c12 | -8% | 13% | 14µM* | 4% | 11µM*[quencher] | -1%
O=C(Nc1ccc(N2CCOCC2)cc1)Nc1ccc(Cl)c(Cl)c1 | u | 10% | 13µM* | -2% | 8.9µM*[quencher] | -7%
O=C(O)CN1C(=O)/C(=C/C=C/c2ccccc2)SC1=S | -6% | 15% | 11µM* | 1% | -7% | -2%
CC(=O)c1ccc(C(=O)Nc2ccc(N3CCOCC3)cc2)cc1 | -16% | 6% | 2.2µM* | -6% | -22% | -12%
CC(C1CCCC(=O)C1)[N+](=O)[O-] (stereo unspecified) | 0% | 4% | -10% | 18% | -10% | -1%
CCCCCCNC(=O)N[C@@H](C(=O)NCCC[C@H]1CN2C(=NC[C@@H]2Cc2ccccc2)N1CCc1cccc(OC)c1)C(C)C | 1% | 14µM* | u | 0% | 2% | 0%
Cc1cc(=O)[nH]c2cc(O)ccc12 | -4% | -23% | -2% | -6% | 1% | -5%
CCOC(=O)C1=C(C)N=c2s/c(=C\c3cccn3C)c(=O)n2C1c1cccc(OC)c1OC (stereo unspecified) | -7% | -2% | u | 8% | -21% | 1%
COc1cccc(-c2nc(NC(C)C)c3ccccc3n2)c1O | 10% | 3% | 18µM* | 4% | 16µM*[quencher] | -10%
COCCn1c(=O)c(CCc2ccccc2)nc2cnc(N(C)C)nc21 | x | -2% | x | x | x | x
COc1cc(NC2=Nc3cccc4cccc2c34)cc(OC)c1OC | 2% | 108% | 3% | 9% | 6% | -1%
CCCCCNC(=O)c1ccc2c(=O)[nH]c3c(C(=O)NCC4CCCO4)sc(=S)n3c2c1 (stereo unspecified) | 10% | 2% | 14µM* | 8% | -29% | -21%
CNc1nc(N/N=C/c2ccc([N+](=O)[O-])cc2)nc(Nc2ccccc2)n1 | -7% | 2% | 4µM* | -2% | 16µM*[quencher] | 1%
Cc1cc(C(=O)O)ccc1-n1c(C)cc(C=C2C(=O)c3ccccc3C2=O)c1C | -8% | 14% | 14µM* | 8% | -18% | -8%
O=S(=O)(Nc1cc(O)cc2cccnc12)c1ccc(Cl)s1 | x | x | x | u | x | -3%
COc1cc(C2CC(=O)N(c3ccccc3)C3=C2C(=O)OC3)cc(OC)c1OC (stereo unspecified) | -3% | x | -5% | 7% | -8% | -3%
CC1=C/C(=N\OS(=O)(=O)c2ccccc2)C(C)=CC1=O | u | 7% | 14µM* | 3% | u | -3%
O=c1c(-c2cc(-c3ccccc3)nc3c2COc2ccccc2-3)coc2ccc(Cl)cc12 | -8% | x | -2% | -8% | -13% | 20µM*[quencher]
O=C(/C=C/c1c(Cl)cccc1Cl)n1cccn1 | u | -13% | 10µM* | -6% | -13% | -2%
Cc1ccc(SCC(Cc2ccccc2)N2CCN(C)CCC2=O)cc1 (stereo unspecified) | x | x | x | 2% | x | -2%
COc1cc(/C=C2/SC(=S)N(CC3CCCO3)C2=O)ccc1O (stereo unspecified) | 11% | 248% | 14µM* | 28% | 11µM*[quencher] | 14%
SMILES | Tau fibril FP | RGS12 GoLoco inh | Tau fibril ThT | TRb SRC2 PPI | Tau fluor cs | TR SRC2 fluor cs
Cc1ccc(-c2nn(-c3ccccc3)cc2/C=C2\SC(=S)N(CC(=O)O)C2=O)cc1 | -4% | 9% | 18µM* | 13% | -12% | -3%
O=C1Nc2ccc(F)cc2C12Nc1ccccc1-c1nnc(SCc3ccccc3)nc1O2 (stereo unspecified) | u | 36% | u | -3% | u | -4%
CCCCc1nc2c(c3c1CC(C)OC3)CN(CCC(C)C)CC2 (stereo unspecified) | 2%[11.6 µM] | x | -12%[11.5 µM] | -1%[11.2 µM] | -9%[11.6 µM] | -4%[11.2 µM]
CCC1CN(C(=O)N2CCC(C(=O)N3CCN(c4ccccc4)CC3)CC2)c2ccccc2O1 (stereo unspecified) | u | x | u | 1% | 11µM*[quencher] | -4%
CCN1C(C)=C(C(=O)OC)C(c2ccccc2)N2C(=O)[C@@]3(C(=O)OC)O[C@@]12C1C(=O)N(C)C(=O)C13 (stereo partly specified) | -2%[11.6 µM] | x | -8%[11.5 µM] | -1%[11.2 µM] | -3%[11.6 µM] | 1%[11.2 µM]
C[N+]1=C(/C=C/Nc2ccccc2Cl)C(C)(C)c2ccccc21 | u | 230% | 28µM* | u | u | 45µM*[fluorescent]
CC[C@]1(c2ccccc2)NC(=O)NC1=O | x | x | x | 1% | x | 2%
CN(C)CC[C@H](c1ccc(Br)cc1)c1ccccn1 | x | 0%[21.6 µM] | x | 1%[53 µM] | x | 3%[53 µM]
COC(=O)[C@@H](NC(=O)O[C@@H]1C(=O)c2ccc(OC)cc2O[C@H]1c1ccc2c(c1)OCO2)C(C)C | 0% | 1% | -12% | 2% | -7% | -2%
O=[N+]([O-])c1ccc(N/N=C/c2cn(-c3ccccc3)nc2-c2ccccc2)cc1 | 7% | 148% | 7.9µM* | 3% | 7.9µM*[quencher] | 0%
C[C@@H](/C=C/c1ccc2ccccc2c1)C1COC(=O)C[C@H]1O (stereo partly specified) | x | x | x | 7% | x | -2%
O=C(O)CCN1C(=O)/C(=C\c2ccc(-c3nc4ccccc4s3)o2)SC1=S | -16% | 23% | 2µM* | -2% | -28% | -1%
COc1ccc(-c2noc(CSc3nnc(-c4ccncc4)n3-c3ccc(OC)cc3)n2)cc1 | -3% | x | u | u | -19% | 0.25µM*[quencher]
COc1ccccc1N1CCN(c2ncnc3nc[nH]c23)CC1 | 3% | -3% | -13% | -5% | -6% | -2%
